According to PubChem BioAssay (Tox21):
Values joined by “and” are separate entries in the source; they are usually repeats but may differ in a detail not shown here. Identical values can stand only once. Records with an inconclusive call do not appear. The source holds several records for some structures; these can differ, active in one and inactive in another. Active and inactive are the calls of the source. Unless noted, calls follow the shape of the dose curve; as a rule, active = well fitted curve in the direction sought with a large enough effect in the repeat runs; inconclusive = weak or mixed curves; inactive = no such curve, though single readings can be large; an effect the other way counts as inactive or inconclusive.

Key:
[1] = qHTS assay to identify small molecule agonists of the RXR signaling pathway - cell viability counter screen (AID 1159529); also: nearly all actives have a fitted effect of over 50% in size
How it was run: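 Compounds dissolved in DMSO were pinned onto HEK 293T cells carrying a beta-lactamase reporter under RXR-alpha control and incubated 16 hr. Cytotoxicity was then quantified by CellTiter-Glo luminescence.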

[2] = qHTS assay to identify small molecule antagonists of the retinoid acid receptor (RAR) signaling pathway - cell viability counter screen (AID 1159551); also: nearly all actives have a fitted effect of over 35% in size
How it was run: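 In this counter screen, the RARE-luciferase line C3RL4 was exposed for 6 h at 37 C and 5% CO2 to compounds with retinol at 1 uM final. Cellular ATP, read by luminescence, served as the viability measure.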

[3] = qHTS assay to identify small molecule antagonists of the retinoic acid receptor (RAR) signaling pathway (AID 1159552; also: nearly all actives have a fitted effect of over 50% in size)
How it was run: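 Test chemicals and DMSO controls were pin-transferred onto C3RL4 cells a day after seeding; retinol (1 uM final) followed at once. Luminescent reporter output was quantified after 6 hr of co-incubation and 30 min with detection reagent.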

[4] = qHTS assay to identify small molecule antagonists of the estrogen related receptor (ERR) signaling pathway from Tox21 library - cell viability counter screen (AID 1224834); also: nearly all actives have a fitted effect of over 30% in size
How it was run: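 Counter screen run in ERR cells (2,000 cells/well): cells pre-incubated 6 h, then treated with compounds for 17.5 h at 37 C. Fluorescence was read 30 min after CellTiter-Fluor addition.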

[5] = target: Luciferin 4-monooxygenase (Photinus pyralis) (UniProt P08659); experiment: qHTS assay to identify small molecule inhibitors of firefly luciferase (AID 1224835); also: nearly all actives have a fitted effect of over 25% in size; also: potency is read from the fitted curve at half-maximal effect
How it was run: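 Inhibition of purified Photinus luciferase is measured by luminescence. Substrate levels (D-luciferin, ATP) sit at their KM values. Each compound is tested in a concentration series.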

[6] = qHTS assay to identify small molecule agonists of the constitutive androstane receptor (CAR) signaling pathway - cell viability counter screen (AID 1224836); also: nearly all actives have a fitted effect of over 45% in size
How it was run: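 23 h treatment, 37 C, 5% CO2. Cell line: HepG2 stably expressing hCAR with a CYP2B6-2.2kb construct. Co-treatment: PK11195, 0.75 uM final. Read-out: CellTiter-Fluor fluorescence intensity.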

[7] = qHTS assay to identify small molecule antagonists of the constitutive androstane receptor (CAR) signaling pathway - cell viability counter screen (AID 1224837); also: nearly all actives have a fitted effect of over 45% in size
How it was run: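 CITCO at 50 nM final was added alongside compounds (15 concentrations) to double-stable hCAR/CYP2B6-2.2kb HepG2 cells. Following 23 hr at 37 C, cell viability was quantified by CellTiter-Fluor fluorescence intensity.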

[8] = target: Nuclear receptor subfamily 1 group I member 3 (Homo sapiens) (UniProt Q14994); experiment: qHTS assay to identify small molecule antagonists of the constitutive androstane receptor (CAR) signaling pathway (AID 1224838); also: nearly all actives have a fitted effect of over 40% in size; also: potency is read from the fitted curve at half-maximal effect
How it was run: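 Inhibition of CITCO-driven (50 nM final) CYP2B6 reporter expression is measured in HepG2 cells stably carrying hCAR. Fifteen compound concentrations are applied for 24 h at 37 C, followed by luciferase luminescence.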

[9] = target: Nuclear receptor subfamily 1 group I member 3 (Homo sapiens) (UniProt Q14994); experiment: qHTS assay to identify small molecule agonists of the constitutive androstane receptor (CAR) signaling pathway (AID 1224839); also: nearly all actives have a fitted effect of over 15% in size; also: potency is read from the fitted curve at half-maximal effect
How it was run: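 Compounds tested at 15 concentrations on HepG2 cells stably harbouring hCAR and CYP2B6-2.2kb reporter constructs, co-treated with PK11195 (0.75 uM final), 24 h at 37 C; luminescent reporter signal quantified.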

[10] = qHTS assay to identify small molecule antagonists of the estrogen related receptor signaling pathway with the pleiotropic PPARgamma coactivator (PGC) from Tox21 10K library - cell viability counter screen (AID 1224840; active = well fitted cell-killing curve with a large enough effect in the repeat runs, not every such curve was filed as active; also: nearly all actives have a fitted effect of over 40% in size)
How it was run: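 Readout: fluorescence intensity from CellTiter-Fluor after 30 min at 37 C/5% CO2. Preceded by 17.5 h treatment of PGC/ERR cells with DMSO-dissolved compounds, added 6 h post-seeding.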

[11] = qHTS assay to identify small molecule agonists of the estrogen related receptor signaling pathway with the pleiotropic PPARgamma coactivator (PGC) from Tox21 10K library (AID 1224842); also: nearly all actives have a fitted effect of over 15% in size
How it was run: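 Luminescence from One-Glo (30 min, room temperature) measured after PGC/ERR cells had 18 h at 37 C with pinned compound (23 nL in DMSO). Cells had been seeded at 2,000 per well and pre-incubated 6 h.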

[12] = target: Thyrotropin receptor (Homo sapiens) (UniProt P16473); experiment: qHTS assay to identify small molecule agonists of the thyroid stimulating hormone receptor (TSHR) signaling pathway (AID 1224843; calls by dose curve; also: nearly all actives have a fitted effect of over 45% in size)
How it was run: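 A cell-based cAMP HTRF format was run in TSHR-transfected HEK293 cells, 800 per well. Treatment: 30 min, room temperature. Detection: 1 h with labelled cAMP and anti-cAMP cryptate. Concentration-response over 15 points, three replicates.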

[13] = qHTS assay to identify small molecule antagonists of the estrogen related receptor (ERR) signaling pathway - cell viability counter screen (AID 1224818)
How it was run: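 Viability of ERR cells, CellTiter-Fluor fluorescence; 17.5 h compound exposure at 37 C, DMSO vehicle; 30 min reagent incubation at 37 C/5% CO2.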

[14] = qHTS assay to identify small molecule antagonists of the estrogen related receptor signaling pathway with the pleiotropic PPARgamma coactivator (PGC) cell viability counter screen (AID 1224822)
How it was run: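 17.5 h compound treatment of PGC/ERR cells at 37 C; readout CellTiter-Fluor fluorescence; run alongside the PGC/ERR antagonist screen to flag cytotoxic compounds.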

[15] = qHTS assay to identify small molecule antagonists of the estrogen related receptor signaling pathway with the pleiotropic PPARgamma coactivator (PGC) from Tox21 10K library (AID 1224841; call rule not given here; also: actives are mostly falling curves and most rising ones were filed inactive; nearly all actives have a fitted effect of over 50% in size)
How it was run: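 One-Glo luminescence, measured after half an hour at room temperature, quantified reporter output of PGC/ERR cells. These had been plated at 2,000 per well, incubated 6 h, dosed with compounds in DMSO, then kept 18 h at 37 C.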

[16] = qHTS assay to identify small molecule agonists of the retinoic acid receptor (RAR) signaling pathway (AID 1159553); conditions: C3RL4 RARE luciferase reporter, agonist, 6 h; activation: at 73.3 µM (top of the series) unless noted
How it was run: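 In this cell-based screen, 1,000 C3RL4 cells per well were cultured overnight, dosed with test chemicals in DMSO for 6 hr, and assessed for RARE luciferase luminescence.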

Measured: Potency

Thyrotropin receptor (Homo sapiens), sequence (P16473 whole entry, looked up): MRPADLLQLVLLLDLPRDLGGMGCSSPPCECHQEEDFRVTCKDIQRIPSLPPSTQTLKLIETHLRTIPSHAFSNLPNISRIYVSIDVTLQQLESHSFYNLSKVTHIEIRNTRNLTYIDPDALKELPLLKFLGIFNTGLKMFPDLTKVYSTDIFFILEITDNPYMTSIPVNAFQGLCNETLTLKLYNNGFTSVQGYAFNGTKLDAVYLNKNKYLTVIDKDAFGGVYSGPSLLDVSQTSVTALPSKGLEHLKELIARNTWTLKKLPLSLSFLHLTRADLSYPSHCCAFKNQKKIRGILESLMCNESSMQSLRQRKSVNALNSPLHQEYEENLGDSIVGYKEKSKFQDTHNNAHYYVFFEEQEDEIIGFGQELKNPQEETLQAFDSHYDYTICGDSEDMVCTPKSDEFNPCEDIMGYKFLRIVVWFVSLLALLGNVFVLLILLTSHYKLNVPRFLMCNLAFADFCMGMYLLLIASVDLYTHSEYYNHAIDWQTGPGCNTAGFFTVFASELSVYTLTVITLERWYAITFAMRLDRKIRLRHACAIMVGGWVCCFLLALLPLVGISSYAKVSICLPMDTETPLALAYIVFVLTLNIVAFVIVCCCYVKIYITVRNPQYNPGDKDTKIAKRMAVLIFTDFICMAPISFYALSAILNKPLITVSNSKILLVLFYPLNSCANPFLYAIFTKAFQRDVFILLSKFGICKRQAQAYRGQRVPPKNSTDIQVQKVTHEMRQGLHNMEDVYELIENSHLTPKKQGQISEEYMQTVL
Luciferin 4-monooxygenase (Photinus pyralis), sequence (P08659 whole entry, looked up): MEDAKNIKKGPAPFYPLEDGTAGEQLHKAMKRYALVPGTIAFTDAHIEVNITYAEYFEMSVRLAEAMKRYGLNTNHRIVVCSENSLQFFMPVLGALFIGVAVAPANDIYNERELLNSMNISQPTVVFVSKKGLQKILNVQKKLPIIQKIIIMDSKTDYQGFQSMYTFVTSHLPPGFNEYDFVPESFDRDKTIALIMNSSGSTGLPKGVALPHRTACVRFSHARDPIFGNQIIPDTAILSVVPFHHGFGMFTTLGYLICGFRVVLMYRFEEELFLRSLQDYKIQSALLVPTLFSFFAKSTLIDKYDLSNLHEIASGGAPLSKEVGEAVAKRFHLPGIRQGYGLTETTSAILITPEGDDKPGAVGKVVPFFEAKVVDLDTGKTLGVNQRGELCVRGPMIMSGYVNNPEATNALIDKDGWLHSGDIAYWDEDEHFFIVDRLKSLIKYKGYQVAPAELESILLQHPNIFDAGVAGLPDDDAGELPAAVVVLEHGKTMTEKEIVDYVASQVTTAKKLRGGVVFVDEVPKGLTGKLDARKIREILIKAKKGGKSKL
Nuclear receptor subfamily 1 group I member 3 (Homo sapiens), sequence (Q14994 whole entry, looked up): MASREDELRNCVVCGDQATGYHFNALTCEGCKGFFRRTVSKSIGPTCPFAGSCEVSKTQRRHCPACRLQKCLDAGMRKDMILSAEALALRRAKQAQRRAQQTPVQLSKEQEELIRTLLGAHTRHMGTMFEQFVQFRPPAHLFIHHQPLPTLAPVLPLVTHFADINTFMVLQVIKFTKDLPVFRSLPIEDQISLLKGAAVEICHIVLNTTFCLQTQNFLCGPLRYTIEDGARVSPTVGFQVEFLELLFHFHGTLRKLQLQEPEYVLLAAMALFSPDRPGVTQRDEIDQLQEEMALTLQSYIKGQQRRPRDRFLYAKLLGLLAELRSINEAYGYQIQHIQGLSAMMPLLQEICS

CC(=O)OC(C)(C)C1CC=C(C)CC1 (stereo not drawn)
not listed: [13] | [14] | [15] | [16]
inactive: all other assays above

Cc1ccccc1C=O
not listed: [3] | [11] | [13] | [14] | [15] | [16]
inactive: all other assays above

CCN(CC)CCNC(=O)c1ccc(N)cc1
not listed: [3] | [8] | [9] | [11] | [15] | [16]
inactive: all other assays above

O=C(NCC1CCCCN1)c1cc(OCC(F)(F)F)ccc1OCC(F)(F)F (stereo not drawn)
inactive: [1] | [2] | [4] | [6] | [7] | [8] | [10] | [12]

CC[N+](CC)(CC(=O)Nc1c(C)cccc1C)Cc1ccccc1
inactive: [1] | [2] | [4] | [5] | [7] | [10] | [12]

CC(C)(CO)CO
inactive: [1] | [2] | [4] | [5] | [6] | [7] | [10] | [11] | [12]

CC(=O)OCc1ccc2c(c1)OCO2
not listed: [3] | [13] | [14] | [16]
inactive: all other assays above

CC1(C)C(=O)N(Cl)C(=O)N1Cl
inactive: [1] | [2] | [4] | [5] | [6] | [7] | [10] | [12]

CC1(C)[C@@H](O[C@H]2O[C@H](C(=O)O)[C@@H](O)[C@H](O)[C@H]2O[C@@H]2O[C@H](C(=O)O)[C@@H](O)[C@H](O)[C@H]2O)CC[C@]2(C)[C@H]3C(=O)C=C4[C@@H]5C[C@@](C)(C(=O)O)CC[C@]5(C)CC[C@@]4(C)[C@]3(C)CC[C@@H]12
inactive: [1] | [2] | [16] | [4] | [5] | [7] | [8] | [10] | [12]

CCn1cc(C(=O)O)c(=O)c2cc3c(cc21)OCO3
not listed: [3] | [8] | [9] | [11] | [15] | [16]
inactive: all other assays above

CCCCCCCCCCCCCC(=O)O
active: [5] 50.1 µM
not listed: [3] | [13] | [14] | [15] | [16]
inactive: all other assays above

CC(C)c1ccc(C(C)C)cc1
not listed: [3] | [11] | [13] | [14] | [15] | [16]
inactive: all other assays above

NC(N)=S
not listed: [3] | [11] | [13] | [14] | [15] | [16]
inactive: all other assays above

O=C(Cl)c1ccc(C(=O)Cl)cc1
inactive: [1] | [2] | [3] | [4] | [7] | [8] | [9] | [10] | [12]

CCc1cccc(CC)c1N
not listed: [3] | [11] | [13] | [14] | [15] | [16]
inactive: all other assays above

NC(=O)c1ncn([C@@H]2O[C@H](CO)[C@@H](O)[C@H]2O)n1
active: [8] 7.23 µM
not listed: [3] | [6] | [11] | [12] | [15] | [16]
inactive: all other assays above

C1CCCNCC1
not listed: [3] | [6] | [13] | [14] | [15] | [16]
inactive: all other assays above

N[C@@H](Cc1cc(I)c(Oc2ccc(O)c(I)c2)c(I)c1)C(=O)O
inactive and 56.7 µM (active): [9]
inactive: [1] | [2] | [4] | [5] | [6] | [7] | [10] | [12]

Cc1nnc(NS(=O)(=O)c2ccc(N)cc2)s1
inactive: [1] | [2] | [4] | [5] | [6] | [7] | [10] | [12]

O=[N+]([O-])c1cc(C(F)(F)F)ccc1Cl
not listed: [3] | [13] | [14] | [15] | [16]
inactive: all other assays above
